# Bioassay records from PubChem BioAssay.
# An excerpt weighted towards active compounds, which were near 2.4% of everything screened.
# NFkB SMM: binders of human NF-kappa-B p105 | calls only | 17,000 tested, 1.3% active | Small molecule microarray, anti-His fluorescence binding;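 active means spot fluorescence over background significantly raised, with a chance value under 7% in all four replicate spots of the compound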;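 further: probe protein is his-tagged human p50 processed subunit at 1 µg/ml; raw spot fluorescence signals with no normalization applied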
# STAT3 SMM: binders of human STAT3. P40763. Small molecule microarray, His-STAT3 binding, anti-His fluorescence. calls only. 17,000 tested, 0.2% active. AID 624138;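 active means compounds whose four printed spots each show fluorescence over background unusually high for their array block, chance value under 7%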
# c-Myc SMM: binders of human c-Myc | calls only | 17,000 tested, 1.5% active | AID 624141 | small molecule microarray, His-c-Myc binding, anti-His fluorescence;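 active means spot fluorescence over background with P-value below 7% in all four replicate spots, showing protein binding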;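 further: score is binary with 100 for all four spots passing and 0 otherwise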
# p53 mut binder: binders of human mutant p53; small molecule microarray binding, anti-GST fluorescence; calls only; 17,000 tested, 0.4% active; AID 624136;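 active means compounds whose four printed spots each glow above background more than chance allows, each with a p-value under 7%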
# Active calls of the source: *; i = inactive; . = no result shown; + = active, no number.
SMILES,NFkB SMM,STAT3 SMM,c-Myc SMM,p53 mut binder
CC(C)NC(=O)Nc1ccc2c(c1)C(=O)N([C@@H](C)CO)C[C@@H](C)[C@H](CN(C)Cc1ccccc1)OCCCC[C@@H](C)O2,i,i,i,i
Cc1ccc(-c2nc3ccccc3[nH]2)cc1NC(=O)C(C)Oc1ccc(Cl)cc1Cl (centres undefined),i,i,i,i
C[C@@H]1CN([C@H](C)CO)C(=O)c2cc(N(C)C)ccc2O[C@@H](C)CCCCO[C@@H]1CN(C)Cc1ccccc1,i,+,i,+
Cc1noc(C)c1S(=O)(=O)Nc1ccc2c(c1)C(=O)N([C@H](C)CO)C[C@H](C)[C@@H](CN(C)C(=O)Nc1cccc3ccccc13)OCCCC[C@H](C)O2,+,i,+,i
Cc1nn(C(=O)Cn2nc([N+](=O)[O-])cc2C)c(C)c1Cl,i,i,+,i
O=C1O[C@H](c2ccccc2)[C@H](c2ccccc2)N2[C@H]1[C@@H](C(=O)N1CCCCCCC1)[C@]1(C(=O)Nc3ccc(C#CC4(O)CCCCCC4)cc31)[C@H]2c1ccc(OCCO)cc1,+,i,+,+
C/C=C(/C)C(=O)OC(C)(C)C1Cc2cc3ccc(=O)oc3cc2O1 (centres undefined),i,i,i,i
C[C@@H]1CCCCO[C@H](CN(C)C(=O)Nc2ccc(C(F)(F)F)cc2)[C@H](C)CN([C@@H](C)CO)C(=O)c2cc(NS(C)(=O)=O)ccc2O1,i,+,i,i
CC(C)(C)C(=O)CSc1nnc(-c2ccco2)n1Cc1ccco1,i,i,i,i
Cc1noc(C)c1S(=O)(=O)N(C)C[C@@H]1OCCCC[C@@H](C)Oc2ccc(N(C)C)cc2C(=O)N([C@H](C)CO)C[C@H]1C,+,i,+,i
C[C@H](CO)N1C[C@H](C)[C@H](CN(C)Cc2ccccc2)OCCCC[C@H](C)Oc2ccc(NS(=O)(=O)c3ccccc3)cc2C1=O,i,i,i,+
CSc1cccc(NC(=O)C(C)N(c2ccc(C)cc2)S(C)(=O)=O)c1 (centres undefined),i,i,i,i
C[C@@H]1CN([C@@H](C)CO)C(=O)c2cc(NS(C)(=O)=O)ccc2O[C@@H](C)CCCCO[C@@H]1CN(C)C(=O)CCC(F)(F)F,i,i,+,i
COc1ccc(C#Cc2ccc3c(c2)[C@]2(C(=O)N3)[C@H](C(=O)Nc3nc4ccccc4s3)[C@H]3C(=O)O[C@H](c4ccccc4)[C@H](c4ccccc4)N3[C@@H]2c2ccc(OCCO)cc2)cc1,i,i,i,i
NC(=O)c1ccccc1NC(=O)COc1cc(Cl)c(Cl)cc1Cl,i,i,i,i
CC(C)NC(=O)Nc1cccc2c1O[C@@H](CN(C)Cc1ccc(C(F)(F)F)cc1)[C@H](C)CN([C@@H](C)CO)C2=O,+,i,+,i
CC(=O)N1Cc2ccccc2C[C@@]2(N=C(c3ccc(OCCCO)cc3)O[C@H]2c2ccccc2)C1=O,i,i,i,i
COc1ccc(NC(=O)Nc2ccc3c(c2)CC(=O)N([C@@H](C)CO)C[C@H](C)[C@@H](CN(C)Cc2ccc(Oc4ccccc4)cc2)O3)cc1,i,i,i,+
C[C@@H]1CN([C@@H](C)CO)C(=O)c2cc(NC(=O)Nc3cccc4ccccc34)ccc2O[C@@H](C)CCCCO[C@@H]1CN(C)C,i,i,i,i
Clc1ccc(CSc2nnc(-c3ccco3)n2Cc2ccco2)c(Cl)c1,i,i,i,+
C[C@H](CO)N1C[C@H](C)[C@H](CN(C)C(=O)C2CCCCC2)OCCCC[C@H](C)Oc2ccc(NS(=O)(=O)c3ccccc3)cc2C1=O,i,+,i,i
C[C@H]1CN([C@@H](C)CO)C(=O)c2cccc(NC(=O)NC3CCCCC3)c2O[C@H]1CN(C)S(=O)(=O)c1ccc(Cl)cc1,i,i,+,i
C=CCNC(=O)[C@H]1[C@@H]2C(=O)O[C@@H](c3ccccc3)[C@@H](c3ccccc3)N2[C@@H](c2ccccc2OCCO)[C@]12C(=O)Nc1ccc(C#Cc3ccc(OC)cc3)cc12,i,i,i,i
CCc1ccc(OCC(=O)Nc2ccccc2C(N)=O)c(Br)c1,i,i,i,i
O=C(NCc1ccccn1)c1ccccc1O,i,i,i,i
SMILES,NFkB SMM,STAT3 SMM,c-Myc SMM,p53 mut binder
CSc1cccc(NC(=O)CNS(=O)(=O)c2c(C)cc(C)cc2C)c1,i,i,i,i
CC(=O)OC1C(C)OC(OC2C(CO)OC(OC(=O)[C@]34CCC(C)(C)CC3C3=CCC5[C@@]6(C)CC[C@H](OC7OC(CO)C(OC8OC(CO)C(OC9OCC(O)C(O)C9O)C(O)C8O)C(O)C7O)[C@@](C)(CO)C6CC[C@@]5(C)[C@]3(C)CC4)C(OC3OC(C)C(O)C(O)C3O)C2O)C(O)C1O (some centres undefined),+,i,+,i
C[C@@H]1CN([C@H](C)CO)C(=O)c2cc(NC(=O)CCC(F)(F)F)ccc2O[C@@H](C)CCCCO[C@H]1CN(C)C(=O)CCC(F)(F)F,+,i,+,i
C/C=C/CC(C)C(O)C1C(=O)NC(CC)C(=O)N(C)CC(=O)N(C)C(CC(C)C)C(=O)NC(C(C)C)C(=O)N(C)C(CC(C)C)C(=O)NC(C)C(=O)NC(C)C(=O)N(C)C(CC(C)C)C(=O)N(C)C(CC(C)C)C(=O)N(C)C(C(C)C)C(=O)N1C (centres undefined),+,i,.,i
Cc1cc(N(CC(=O)Nc2ccccc2C(=O)N2CCCC2)S(C)(=O)=O)ccc1Br,i,i,i,i
[N-]=[N+]=NCc1ccccc1C[C@@]1(C(=O)N2CCCCC2)N=C(c2ccc(OCCCO)cc2)O[C@@H]1c1ccccc1,i,+,i,i
